From PubChem
This is a sample that favours compounds with a hit; in the whole collection about 1% have one here.
A1 inh: caspase 3/7 activation in MEF A1-2A-BIM cells, primary screen, A1 inhibitor project, cell-based, luminescence, HTS; Caspase-Glo 3/7 luminescence, 3 h; percent of clofoctol response, vehicle zero; caspase activation, % (concentration not given with the values); actives 0.066% (n = 330,000);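 active = over half of replicate activation scores above 10%, or exactly half above 10 with the replicate mean above 10; inconclusive = replicate mean below 10 yet half the replicates above 10; inactive = over half of replicates below 10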
Efflux pump inh: inhibitors of Candida efflux pumps in yeast, primary screen, S. cerevisiae, Nile Red, multiplex | inhibition, % at 10 µM | S. cerevisiae Candida pump triplex | actives 0.44% (n = 330,000);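 active = plate passing quality check with inhibition over a set limit, or well fluorescence over plate mean plus 4 SD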;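 note: Nile Red retained in pooled yeast measured as flow cytometry median fluorescence; higher means more Nile Red kept so more efflux inhibition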
HSV augment: enhancers of HSV replication in host cells, fold increase, host cell viability. actives 0.005% (n = 220,000). HSV replication augmentation in cells. maximum fold increase; in the data active = maximum fold increase above about 1.5; inconclusive = no clear call, values can overlap the other calls; tested in PC3 cells
NPR2 activator: human GC-B receptor activators, primary screen, HEK293 GC-B cells, cGMP TR-FRET, EC30 CNP | Atrial natriuretic peptide receptor 2 (Homo sapiens), P20594 | 0% at EC30 CNP, 100% saturating CNP | activation, % at 10 µM | actives 0.11% (n = 370,000) | AID 1920062, 2024;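 active = activation at 10 µM reaching about 35% in either raw or pattern-adjusted values, limit read from the data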
TAG inh: inhibitors of triacylglycerol accumulation, primary screen, cell-based, uHTS, fluorescence, H9c2; H9c2 cells, Nile Red lipid (TAG) fluorescence; cells loaded with 200 µM oleic acid; inhibition, % at 12.5 µM; actives 0.66% (n = 230,000); AID 651582, 2012;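 active = pattern-corrected inhibition of lipid staining of at least 50% with the nuclear-stain viability signal not falling by more than 50%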
NPR1 activator: GC-A stimulated cGMP production enhancers – HEK293 GC-A cells, cGMP TR-FRET, EC30 ANP, primary screen | Atrial natriuretic peptide receptor 1 (Homo sapiens), P16066 | 0% at EC30 ANP, 100% saturating ANP | activation, % at 10 µM | actives 0.14% (n = 370,000); in the data active = activation above about 40%
Target sequence (P16066 whole entry, looked up): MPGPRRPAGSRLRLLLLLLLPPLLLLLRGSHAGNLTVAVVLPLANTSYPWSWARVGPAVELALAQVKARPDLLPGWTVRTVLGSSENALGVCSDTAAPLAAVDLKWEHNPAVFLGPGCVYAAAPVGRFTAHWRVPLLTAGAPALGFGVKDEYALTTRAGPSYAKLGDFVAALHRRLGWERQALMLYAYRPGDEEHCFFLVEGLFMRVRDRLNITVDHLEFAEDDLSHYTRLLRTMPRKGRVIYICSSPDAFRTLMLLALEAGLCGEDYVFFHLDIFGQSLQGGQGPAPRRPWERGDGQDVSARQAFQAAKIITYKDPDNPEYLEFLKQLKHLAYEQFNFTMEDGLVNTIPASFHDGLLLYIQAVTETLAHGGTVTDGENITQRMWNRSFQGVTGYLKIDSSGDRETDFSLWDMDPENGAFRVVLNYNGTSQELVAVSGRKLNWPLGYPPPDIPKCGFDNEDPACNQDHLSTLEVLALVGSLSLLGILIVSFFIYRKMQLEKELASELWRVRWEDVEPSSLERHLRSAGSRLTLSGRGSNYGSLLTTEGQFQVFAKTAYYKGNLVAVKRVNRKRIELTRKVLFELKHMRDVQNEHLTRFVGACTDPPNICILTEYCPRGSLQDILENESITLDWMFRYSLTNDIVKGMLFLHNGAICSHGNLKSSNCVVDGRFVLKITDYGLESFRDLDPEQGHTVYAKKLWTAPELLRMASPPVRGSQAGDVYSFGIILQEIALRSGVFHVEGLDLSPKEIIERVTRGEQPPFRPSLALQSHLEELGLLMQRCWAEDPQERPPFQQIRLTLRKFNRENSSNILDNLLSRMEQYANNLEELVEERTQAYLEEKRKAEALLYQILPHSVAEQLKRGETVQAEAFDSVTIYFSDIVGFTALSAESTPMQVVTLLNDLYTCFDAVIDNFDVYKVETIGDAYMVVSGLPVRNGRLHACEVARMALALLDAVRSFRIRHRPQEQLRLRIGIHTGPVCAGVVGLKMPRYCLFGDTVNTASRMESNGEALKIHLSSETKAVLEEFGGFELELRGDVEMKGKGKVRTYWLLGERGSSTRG
Cmpd fluor yeast: flagged as fluorescent in efflux inhibitor counter-screen | shares compounds with Efflux pump inh | S. cerevisiae AD/pABC3, compound fluorescence, flow cytometry | fluorescence ratio to DMSO, % at 10 µM | actives 4% (n = 1,700) | AID 588517;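 active = fluorescence ratio to DMSO above its plate's cutoff, the plate mean ratio plus 5 SD, cut at about 210% in these data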;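 note: unstained yeast with no Nile Red so the signal is compound autofluorescence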
CaMdr1 efflux inh: inhibitors of Candida albicans Mdr1 efflux, confirmation, flow cytometry, singleplex, Cherry Pick1 set; AID 588518, 2011; S. cerevisiae AD/CaMDR1, Nile Red efflux; actives 1% (n = 1,700); shares compounds with Efflux pump inh; inhibition, % at 10 µM; in the data active = inhibition above about 26%;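 note: higher means more Nile Red retained so more efflux inhibition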
CaCdr2 efflux inh: inhibitors of Candida albicans Cdr2 efflux pump, confirmation, S. cerevisiae AD/CaCDR2, flow cytometry, cherry pick 1, singleplex; shares compounds with Efflux pump inh; AID 588520, 2011; Nile Red retention; actives 4% (n = 1,700); Nile Red retention ratio vs DMSO, % at 10 µM; in the data active = Nile Red retention ratio vs DMSO above about 190%;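 note: higher ratio means more blocking of Cdr2 efflux of the dye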
CaCdr1 efflux inh: inhibitors of Candida albicans Cdr1 efflux pump, confirmation, S. cerevisiae AD/CaCDR1, flow cytometry, cherry pick 1, singleplex; shares compounds with Efflux pump inh; Nile Red efflux; inhibition, % at 10 µM; actives 1% (n = 1,700); AID 588522, 2011;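 active = inhibition above the screen-wide mean plus twice its standard deviation, cut at about 32% in these data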
Each line names hits and unclear results; the compound was inactive in the other large screens (follow-up assays come after a bar, where shown).

N#Cc1c(-c2ccc(Cl)cc2)cc(-c2cccs2)nc1SCC(=O)O	none (no result: HSV augment, TAG inh)
Cc1ccc(S(=O)(=O)N2CCCC2c2cccc3[nH]cc(C)c23)cc1 (centres undefined)	none (no result: A1 inh, Efflux pump inh, HSV augment, TAG inh)
O=C(COC(=O)c1ccc(S(=O)(=O)N2CCCCC2)cc1)NCc1ccco1	Efflux pump inh 1.6 | Cmpd fluor yeast inactive | CaMdr1 efflux inh inactive | CaCdr2 efflux inh inactive | CaCdr1 efflux inh inactive
CCC1CCCCN1S(=O)(=O)c1ccc(NC(=O)c2ccncc2)cc1 (centres undefined)	none (no result: HSV augment)
CC1(C)Cc2c(sc(NC(=O)COc3ccc(Cl)cc3Cl)c2C(N)=O)C(C)(C)N1	Efflux pump inh 0.6 (no result: HSV augment) | Cmpd fluor yeast inactive | CaMdr1 efflux inh inactive | CaCdr2 efflux inh inactive | CaCdr1 efflux inh inactive
Cc1nc2ccccc2n2c(O)c(CC(=O)O)cc12	Efflux pump inh 0.5 (no result: TAG inh) | Cmpd fluor yeast inactive | CaMdr1 efflux inh inactive | CaCdr2 efflux inh inactive | CaCdr1 efflux inh inactive
N#Cc1nc(COc2ccc(Cl)cc2Cl)oc1N1CCOCC1	Efflux pump inh 0.8 (no result: TAG inh) | Cmpd fluor yeast inactive | CaMdr1 efflux inh inactive | CaCdr2 efflux inh inactive | CaCdr1 efflux inh inactive
COc1ccc(NC(=O)C(NC(=O)c2ccc(=O)[nH]c2)c2ccccc2)cc1 (centres undefined)	none (no result: TAG inh)
Cc1ccccc1S(=O)(=O)Nc1ncnc2scc(-c3ccccc3)c12	Efflux pump inh 11.4 | Cmpd fluor yeast inactive | CaMdr1 efflux inh inactive | CaCdr2 efflux inh inactive | CaCdr1 efflux inh inactive
COc1ccc(NC(=O)C(NC(=O)c2ccc(C)cc2)c2ccccc2)cc1 (centres undefined)	Efflux pump inh 0.3 (no result: HSV augment) | Cmpd fluor yeast inactive | CaMdr1 efflux inh inactive | CaCdr2 efflux inh inactive | CaCdr1 efflux inh inactive
O=S1(=O)c2ccc(N3CC[C@@H](O)C3)cc2O[C@H]2CCN1C2	none (no result: A1 inh, Efflux pump inh, HSV augment, TAG inh)
Cc1cc(C)c(NC(=O)CSc2nnc(-c3ccncc3)n2Cc2ccco2)c(Cl)c1	Efflux pump inh 1.3 | Cmpd fluor yeast inactive | CaMdr1 efflux inh inactive | CaCdr2 efflux inh inactive | CaCdr1 efflux inh inactive
Cc1cccc(Cn2cc(CN3CC(N(C)CCCOC(=O)c4cc5ccccc5o4)CS3(=O)=O)nn2)c1 (centres undefined)	none (no result: A1 inh, Efflux pump inh, HSV augment, TAG inh)
Cc1cc(OCC(=O)Nc2nnc(C3CC3)s2)ccc1[N+](=O)[O-]	none
O=C(O)c1ccc(N/N=C/c2ccc(-c3cc(Cl)ccc3Cl)o2)cc1	none
Cc1ocnc1C(=O)Nc1ccc(Cl)cc1	Efflux pump inh 9.8 (no result: TAG inh) | Cmpd fluor yeast inactive | CaMdr1 efflux inh inactive | CaCdr2 efflux inh inactive | CaCdr1 efflux inh inactive
COc1ccc(-n2c(SCC(=O)Nc3ncc(Cl)cc3Cl)nc3ccccc32)cc1	Efflux pump inh 0.8 (no result: NPR2 activator, TAG inh, NPR1 activator) | Cmpd fluor yeast inactive | CaMdr1 efflux inh inactive | CaCdr2 efflux inh inactive | CaCdr1 efflux inh inactive
COc1ccc(-n2c(Cc3cccn3C)nnc2SCC(=O)NCCc2ccccc2)cc1	Efflux pump inh 6.7 (no result: TAG inh) | Cmpd fluor yeast inactive | CaMdr1 efflux inh inactive | CaCdr2 efflux inh inactive | CaCdr1 efflux inh inactive
CC(=NNC(=S)N1CCCCC1)c1cccc(C)n1	none (no result: A1 inh, Efflux pump inh, HSV augment)
CC(C)(C)C(=O)O[C@@H]1CCC[C@@]2(C(=O)N(Cc3ccccc3)c3ccccc32)[C@H]1NC(=O)CCc1ccccc1	none (no result: A1 inh, Efflux pump inh, HSV augment, TAG inh)
C/C(=N\Nc1cc(N2CCCCC2)nc(C)n1)c1ccc(Br)cc1	none (no result: HSV augment)
O=C(COC(=O)CSc1ccc2ccccc2c1)NC1CCCC1	Efflux pump inh 25.0 (no result: TAG inh) | Cmpd fluor yeast inactive | CaMdr1 efflux inh inactive | CaCdr2 efflux inh inactive | CaCdr1 efflux inh inactive
O=C1OC(c2ccco2)=N/C1=C\c1ccc(-c2cccc(C(F)(F)F)c2)o1	Efflux pump inh 1.2, HSV augment inconclusive (no result: TAG inh) | Cmpd fluor yeast inactive | CaMdr1 efflux inh inactive | CaCdr2 efflux inh inactive | CaCdr1 efflux inh inactive
O=C(O)C(Cc1c[nH]c2ccccc12)NS(=O)(=O)c1cccc2nsnc12 (centres undefined)	Efflux pump inh 23.6 (no result: TAG inh) | Cmpd fluor yeast inactive | CaMdr1 efflux inh inactive | CaCdr2 efflux inh inactive | CaCdr1 efflux inh inactive
CC(=O)N1CCN(c2ccc(NC(=O)c3ccccc3)cc2)CC1	none (no result: HSV augment)
COc1ccc(C(=O)CCN2CCCCCC2)cc1	none (no result: TAG inh)
COc1cc(C)ccc1OCC(=O)Nc1nnc(C2CC2)s1	none (no result: HSV augment) | Cmpd fluor yeast inactive | CaMdr1 efflux inh inactive | CaCdr2 efflux inh inactive | CaCdr1 efflux inh inactive
O=C(Nc1ccc(S(=O)(=O)N2CCOCC2)cc1)c1cccs1	none
COC(=O)[C@]12C[C@H](CC(=O)NCc3ccc(C)o3)C(=O)N(Cc3ccccc3)C1=C[C@H](COCc1ccccc1)O[C@@H]2C	none (no result: A1 inh, Efflux pump inh, HSV augment, TAG inh)
COc1ccc(CCNC(=O)Cn2c(-c3nonc3N)nc3ccccc32)cc1OC	none (no result: HSV augment)
CC1(C)Cc2c(sc3c2c(=N)n(Cc2ccco2)c(=O)n3Cc2ccccc2)CO1	none (no result: TAG inh)
CC/C(O)=C(/C#N)c1nnc2n1CCCCC2	none (no result: TAG inh)
Cc1cccc(C)c1NC(=O)C1CC2CCC1C2 (centres undefined)	Efflux pump inh 0.8 (no result: HSV augment) | Cmpd fluor yeast inactive | CaMdr1 efflux inh inactive | CaCdr2 efflux inh inactive | CaCdr1 efflux inh inactive
N#Cc1c(-c2ccccc2)cc(-c2cccs2)nc1SCC(=O)O	Efflux pump inh 1.3 (no result: HSV augment, TAG inh) | Cmpd fluor yeast inactive | CaMdr1 efflux inh inactive | CaCdr2 efflux inh inactive | CaCdr1 efflux inh inactive
COc1cccc(N(C)C(=O)[C@@H](C2CC2)[C@@H](O)c2ccc3ccccc3c2)c1	none (no result: A1 inh, Efflux pump inh, HSV augment, TAG inh)
